Measurements taken from PubChem BioAssay AID588592 (Sanford-Burnham Center for Chemical Genomics, 2011).
Some of the results follow. A number with no mark means an inactive call. How the calls were made is not given here.

Test: fluorescence interference of Apaf-1 activator hits, dose response, artefact control for Apaf-1 activator project (AID 588592)
Settings: fluorescence interference counterscreen, Apaf-1 activator assay

Row | Structure (SMILES) | EC50 [µM]
1 | C=CC1=C(C(=O)O)N2C(=O)[C@@H](NC(=O)/C(=N\OCC(=O)O)c3csc(N)n3)[C@H]2SC1 | > 100
2 | CCN(CC)CCOc1ccc2c(c1)C(=NNC(=O)c1ccccn1)c1cc(OCCN(CC)CC)ccc1-2 | > 100
3 | C=C(C)C(=O)Nc1cccc(C2=NOC3(C2)C[C@H](C(N)=O)N(C(=O)C(c2ccccc2)c2ccccc2)C3)c1 (some centres undefined) | > 100
4 | C=CC1=C(C(=O)O)N2C(=O)[C@@H](NC(=O)/C(=N/OCC(=O)O)c3csc(N)n3)[C@H]2SC1 | > 100
